Assay results: PubChem BioAssay

experiment: binders from COS7 lysate, DM2A8 probe, primary screen, torsin A project, cell lysate, small-molecule microarray, fluorescence 635/667 (AID 1065); conditions: higher = more signal, COS7 lysate expressing mutant human TOR1A

SMILES	composite z-score
O=C1C[C@@](C(=O)O)(c2ccc([N+](=O)[O-])cc2)[C@@H](c2ccc(CO)cc2)N1CC12CC3CC(CC(C3)C1)C2	0.603
Cc1ccc(S[C@]2(C(=O)O)CC(=O)N(Cc3ccccc3C(F)(F)F)[C@@H]2c2ccc(CO)cc2)cc1	-0.138
COC(=O)c1ccc(OC)c(/C=C\CC(CCc2ccccc2)OC(C)=O)c1 (stereo not given)	-0.115
C#CCNS(=O)(=O)N(C)C	0.0943
O=C1CSC(c2cccc([N+](=O)[O-])c2)N1c1ccccc1 (stereo not given)	-0.0123
CCN(CC)c1ccc(N2CC=CC34O[C@@H]5/C=C\CCCOC(=O)C5[C@H]3C(=O)N(CCCCCO)[C@@H]4C2=O)cc1 (stereo not given in full)	-1.53
OCc1ccc(-c2cc[n+](Cc3cccc(OC(F)(F)F)c3)cc2)cc1	0.502
COCC1=C([C@H](O)CCc2ccccc2)[C@H](CO)[C@@H]2C(=O)N(C)C(=O)[C@@H]2C1	0.24
COC(=O)[C@@]1(Cc2ccc(F)cc2)[C@H]2c3cc(C(=O)N(C)C)n(Cc4ccc(C)c(F)c4F)c3C[C@H]2CN1C(=O)c1ccccc1	0.0685
CCOC(=O)C[C@H]1[C@H](OC(=O)c2ccc(C(=O)c3ccccc3)cc2)[C@@H](NC(=O)C2CCCCC2)c2cc(OCCCO)ccc2N1C(=O)Cc1ccc(OC)cc1	0.673
CCCN1C(=O)[C@@]2(Cc3ccccc3)N=C(c3ccc(OCCCO)cc3)O[C@H]2c2ccccc21	0.802
O=C1C2C=CC(C(O)c3ccccn3)N(Nc3ccccc3)C2C(=O)N1c1ccccc1 (stereo not given)	-1.39
COc1cc(C(O)C2C=CC3C(=O)N(C)C(=O)C3N2NC(=O)OC(C)(C)C)cc(OC)c1OC (stereo not given)	-0.27
COCC(=C=CC[C@@H](O)c1ccccc1OCCO)C[C@@H](O)c1ccccn1	0.663
C[N+](C)(C)CCCC[C@@H]1NC(=O)[C@@H]2C[C@H](C(=O)O)[C@H](c3cccc(OCCO)c3)N2C1=O	0.0439
C=CCC(OC(C)=O)[C@@H]1[C@@H](N(Cc2ccc(-c3cccc(C(F)(F)F)c3)o2)C(=O)c2cccc3ccccc23)c2cc(OCCCO)ccc2N1C(=O)c1ccc(-c2ccccc2)cc1 (stereo not given in full)	0.0536
COCCCNC(=O)[C@@]1(C)c2ccccc2C(=O)N(c2ccc(C)cn2)[C@H]1c1ccc(CO)cc1	-0.331
COCCCNC(=O)[C@@]1(Cc2ccccc2CN=[N+]=[N-])N=C(c2ccc(OCCCO)cc2)O[C@H]1c1ccccc1N=[N+]=[N-]	1.06
CC1(C)[C@@H]2CC(C(O)C3C=CC4C(=O)N(c5ccccc5)C(=O)C4N3Nc3ccccc3F)=C[C@@H]1C2 (stereo not given in full)	0.159
CCOC(=O)C[C@H]1[C@H](OC(=O)Cc2ccc3c(c2)OCO3)[C@@H](NC(=O)c2ccccc2)c2cc(OCCCO)ccc2N1C(=O)c1ccc2ccccc2n1	-0.183
C=CC[C@]1(C(=O)NCC(O)CO)N=C(c2ccc(OCCCO)cc2)O[C@H]1c1ccccc1N=[N+]=[N-] (stereo not given in full)	-0.444
C=C(COC)C(=O)CC[C@H](OC(=O)c1ccccc1-c1ccccc1C(=O)O)c1ccc(OCCO)cc1	1.42
COC(=O)[C@@]1(Cc2ccc(OC)cc2)[C@H]2c3cc(C(=O)N(C)C)n(Cc4cc(F)c(F)c(F)c4)c3C[C@H]2CN1C(=O)c1ccccc1	-0.136
C=CCC(OC(C)=O)[C@@H]1[C@@H](N(Cc2ccc(-c3ccccc3)cc2)C(=O)Cc2ccc(OC)cc2)c2cc(OCCCO)ccc2N1C(=O)c1ccc(-c2ccccc2)cc1 (stereo not given in full)	0.253
COc1ccc(CCNC(=O)[C@@H]2c3ccccc3C(=O)N(Cc3ccccc3)[C@H]2c2ccc(CO)cc2)cc1	1.24
COC(=O)C(CC#Cc1ccc2c(c1)[C@]1(C(=O)N2)[C@H](c2ccccc2OCCO)N2[C@H](c3ccccc3)[C@H](c3ccccc3)OC(=O)[C@H]2[C@@H]1C(=O)Nc1nc2ccccc2s1)C(=O)OC	0.675
COc1cc2c(cc1OC)CN(C(=O)[C@@H]1[C@H]3C(=O)O[C@H](c4ccccc4)[C@H](c4ccccc4)N3[C@H](c3ccc(OCCO)cc3)[C@@]13C(=O)Nc1ccc(C#CCCO)cc13)CC2	0.718
C[N+](C)(C)CCCCCCNC(=O)[C@H]1C[C@H]2C(=O)N3CCC[C@H]3C(=O)N2[C@H]1c1cccc(OCCO)c1	2.05
C=C(C(=O)CC[C@H](OC(=O)c1cccnc1)c1ccc(OCCO)cc1)C(C)C	1.43
C=C(COC)C(=O)CC[C@H](OC(=O)c1ccccc1-c1ccccc1C(=O)O)c1ccc(CO)o1	-0.192
